This is an account of results in the supplement of paper PMC6135742.

The structures appear in SMILES notation. Values joined by “and” are separate entries in the source; they are usually repeats but may differ in a detail not shown here. Equal entries are not always repeated. Structures can show the parent of a compound that is named as a salt. ± gives the standard deviation of the averaged measurements. The full ranking holds about 2,600 compounds; the median of “total cell number (DAPI+ nuclei) relative to DMSO vehicle control” is about -1.4, and the lowest 2% start at about -23. The list comes from a sample in which the lowest values are over-represented; it also holds similar structures and randomly drawn compounds.

The assay concerns jimpy (Plp1 jimpy) mouse iPSC-derived oligodendrocyte progenitor cells. Kind of assay: total cell number (DAPI+ nuclei) relative to DMSO vehicle control (SDs above negative control mean); higher = more surviving cells. Particulars: 10 µM; 3 days.
`CNC(=O)c1ccc2cc([C@@]3(O)CCn4cncc43)ccc2c1` [TAK-700 (Orteronel)] had a total cell number of 0.9.

Regarding `CC1(C)S[C@@H]2[C@H](NC(=O)C(C(=O)O)c3ccccc3)C(=O)N2[C@H]1C(=O)O` (some centres undefined) [Carbenicillin disodium], the total cell number stood at 0.323.

As to `O=C(Nc1ccc(-c2ccnc(Nc3ccc(N4CCOCC4)cc3)n2)cc1)C1CCCN1` (centres undefined), the total cell number was -12.4.

In turn, `Cc1nc(N)sc1-c1ccnc(Nc2ccc(N3CCOCC3)cc2)n1` yielded a total cell number of -22.6.

`N#CCNC(=O)c1ccc(-c2ccnc(Nc3ccc(N4CCOCC4)cc3)n2)cc1` showed a total cell number of -12.5.

In turn, `CC(C)OC(=O)C(C(=O)OC(C)C)=C1SC=CS1` [Malotilate] came in with a total cell number of 7.42.

In the case of `COc1ccc(C2(CNC(=O)c3ccc(NC(=O)c4ccco4)cc3)CCOCC2)cc1`, the total cell number is -6.22.

As for `CO[C@@H](C(=O)N1Cc2[nH]nc(NC(=O)c3ccc(N4CCN(C)CC4)cc3)c2C1)c1ccccc1`, the total cell number was -24.2.

The molecule `CCc1cccc(CC)c1NC(=O)N1Cc2[nH]nc(NC(=O)c3ccc(N4CCN(C)CC4)cc3)c2C1` displayed a total cell number of -17.5.

With `COc1cc2c(Oc3ccc4[nH]c(C)cc4c3F)ncnc2cc1OCCCN1CCCC1` [Cediranib (AZD2171)], the total cell number is -26.9.

`Cc1cc2c(F)c(Oc3ncnn4cc(OC[C@@H](C)OC(=O)[C@H](C)N)c(C)c34)ccc2[nH]1` came in with a total cell number of -4.11.

Consider `Cc1cc2c(F)c(Oc3ncnn4cc(OC[C@@H](C)O)c(C)c34)ccc2[nH]1`, for which the total cell number was -1.9.

As to `CN(C)C(=O)[C@H](O)[C@H](Cc1ccccc1)NC(=O)c1cc2cc(Cl)ccc2[nH]1`, the total cell number turned out to be 0.79 ± 0.2.

In turn, `CCCC(CCC)C(=O)O[C@H]1C[C@H]2CC[C@@H](C1)[N+]2(C)C` [Anisotropine methyl bromide] displayed a total cell number of 12.1.

Take `CS(=O)(=O)N1CCN(Cc2cc3nc(-c4cccc5[nH]ncc45)nc(N4CCOCC4)c3s2)CC1`: the total cell number was -23.7.

In the case of `COc1ccc(-c2nc(N3CCOCC3)c3sc(CN(C)c4ncc(C(=O)NO)cn4)cc3n2)cn1`, the total cell number was -10.4.

Turning to `Cc1c(CN2CCN(C(=O)[C@H](C)O)CC2)sc2c(N3CCOCC3)nc(-c3cnc(N)nc3)nc12`, the total cell number is -11.4.

`O=c1cc(-c2ccccc2)oc2cc(O)c(O)c(O)c12` [Baicalein] showed a total cell number of -6.52.

`CCCCOc1ccc(C(=O)Nc2ccc(F)cc2F)cc1` gave a total cell number of 1.72.

Molecule `CCCCCCCCCCCC1=C(O)C(=O)C=C(O)C1=O` [Embelin] registered a total cell number of 1.

Molecule `COc1cc(Nc2ncc3c(n2)-c2ccc(Cl)cc2C(c2c(F)cccc2OC)=NC3)ccc1C(=O)O` [Alisertib (MLN8237)] displayed a total cell number of -12.8.

Molecule `Cc1ccc(-c2cc(C(F)(F)F)nn2-c2ccc(S(N)(=O)=O)cc2)cc1` [Celecoxib] returned a total cell number of 0.578 ± 0.53.

Molecule `NS(=O)(=O)c1ccc(-n2nc(C(F)(F)F)cc2-c2ccc(Cl)cc2)cc1` showed a total cell number of 0.298.

In the case of `NCC(=O)Nc1ccc(-n2nc(C(F)(F)F)cc2-c2ccc3c(ccc4ccccc43)c2)cc1`, the total cell number was -26.5.

Turning to `CCCCc1nc2cc(/C=C/C(=O)NO)ccc2n1CCN(CC)CC` [Pracinostat (SB939)], the total cell number was -12.2.

For `CCN(CC)CCNC(=O)c1cc(S(C)(=O)=O)ccc1OC` [Tiapride hydrochloride], the total cell number was -1.15.

`CCN(CC)CCNC(=O)c1c(C)[nH]c(/C=C2\C(=O)Nc3ccc(F)cc32)c1C` [Sunitinib Malate] displayed a total cell number of -26.5.

The molecule `CCN(CC)CCNC(=O)c1c(C)[nH]c(/C=C2\C(=O)Nc3ccc(F)cc32)c1C` [Sunitinib malate] came in with a total cell number of -11.2.

`Cc1[nH]c(/C=C2\C(=O)Nc3ccccc32)c(C)c1CCC(=O)O` [TSU-68 (SU6668, Orantinib)] registered a total cell number of -0.233.

Regarding `C[N+](C)(C)CC(O)CC(=O)[O-]` (racemic) [DL-Carnitine HCl], the total cell number was 2.24.

`CC(=O)C(C)=O` [2,3-Butanedione]: the total cell number is -1.17.

In turn, `CC[C@H]1OC(=O)C[C@@H](O)[C@H](C)[C@@H](O[C@@H]2O[C@H](C)[C@@H](O)[C@H](N(C)C)[C@H]2O)[C@@H](CCN2C[C@H](C)C[C@H](C)C2)C[C@@H](C)C(=O)/C=C/C(C)=C/[C@@H]1CO[C@@H]1O[C@H](C)[C@@H](O)[C@@H](OC)[C@H]1OC` [Tilmicosin] displayed a total cell number of -3.95.

`Cc1cc(C)c(/C=C2\C(=O)Nc3ccccc32)[nH]1` [Semaxanib (SU5416)] yielded a total cell number of -1.49.

The molecule `Cc1cc(C)c(/C=C2\C(=O)Nc3ccccc32)[nH]1` returned a total cell number of -3.96.

As for `COC1=CC(c2cc3ccccc3[nH]2)=N/C1=C\c1[nH]c(C)cc1C` [Obatoclax Mesylate (GX15-070)], the total cell number is -27.6.

The molecule `C[C@H](NC(=O)Cc1cc(F)cc(F)c1)C(=O)N[C@@H]1C(=O)N(C)c2ccccc2-c2ccccc21` yielded a total cell number of -6.63.

In turn, `NS(=O)(=O)c1nn2cc(-c3ccccc3)nc2s1` registered a total cell number of -5.78.

Consider `CCCCCCCC/C=C\CCCCCCCC(=O)NCc1ccc(O)c(OC)c1` [Olvanil], for which the total cell number was -4.4.

`Cc1cc(Nc2cc(N3CCN(C)CC3)nc(/C=C/c3ccccc3)n2)n[nH]1` yielded a total cell number of -26.3.

In the case of `C[C@@H](N)[C@H]1CC[C@H](C(=O)Nc2ccncc2)CC1`, the total cell number is -1.42 and -2.14.

Regarding `Cc1cc(Nc2cc(N3CCN(C)CC3)nc(Sc3ccc(NC(=O)C4CC4)cc3)n2)n[nH]1` [VX-680 (Tozasertib, MK-0457)], the total cell number was -24.

Take `O=C(Nc1ccc2[nH]ncc2c1)C1CCC1` [Rhodblock 6]: the total cell number was -2.58.

Molecule `Fc1ccc(C(OCCCc2cnc[nH]2)c2ccc(F)cc2)cc1` gave a total cell number of -1.91.

On to `CC(C)NCC(O)c1ccc(NS(C)(=O)=O)cc1` (racemic) [(±)-Sotalol hydrochloride], for which the total cell number is -1.64.

The molecule `COCCNC(=O)COc1ccc(OCCNC[C@H](O)COc2ccccc2)cc1` [ZD 7114 hydrochloride] came in with a total cell number of -0.987.

Take `CCCC(=O)O[C@]1(C(=O)COC(C)=O)CC[C@H]2[C@@H]3C[C@H](F)C4=CC(=O)C=C[C@]4(C)[C@@]3(F)[C@@H](O)C[C@@]21C` [Difluprednate]: the total cell number stood at 4.34.

Regarding `COc1cc(N2CCN(C)CC2)ccc1Nc1nccc(-c2cn(C)c3cnccc23)n1`, the total cell number is -15.9.

For `O=C(O)Cc1ccc(O)c(O)c1` [3,4-Dihydroxyphenylacetic acid], the total cell number is -1.97.

For `Nc1nc(Cl)nc2c1ncn2[C@@H]1O[C@H](CO)[C@@H](O)[C@@H]1F` [Clofarabine], the total cell number is -21.2.

Take `Nc1nc(Cl)nc2c1ncn2[C@H]1C[C@H](O)[C@@H](CO)O1` [Cladribine]: the total cell number is -22.8.

On to `Nc1nc(Cl)nc2c1ncn2[C@@H]1O[C@H](CO)[C@@H](O)[C@H]1O` [2-Chloroadenosine], for which the total cell number was -3.18.

In the case of `c1cnc2cc3c(cc2n1)[C@@H]1CNC[C@H]3C1` [Varenicline tartrate], the total cell number was -2.7.

`c1cnc2cc3c(cc2n1)[C@@H]1CNC[C@H]3C1` [Varenicline Tartrate] returned a total cell number of 1.55.

Regarding `O=C(O)C1(C(=O)O)CCC1.[NH2-].[NH2-].[Pt+2]` [Carboplatin], the total cell number was -4.56 ± 1.4.

Consider `CSc1nc(N)c2ncn([C@@H]3O[C@H](COP(=O)(O)OP(=O)(O)OP(=O)(O)O)[C@H](O)C3O)c2n1` (some centres undefined) [2-Methylthioadenosine triphosphate tetrasodium], for which the total cell number amounted to 1.81.

With `C=CC(=O)N1CCC[C@@H](n2nc(-c3ccc(Oc4ccccc4)cc3)c3c(N)ncnc32)C1`, the total cell number is -8.95.

As to `Nc1ncnc2c1c(-c1cccc(OCc3ccccc3)c1)cn2C1CC(CN2CCCC2)C1` (centres undefined), the total cell number is -25.8.

`Nc1ncnc2c1c(-c1ccc(Oc3ccccc3)cc1)cn2C1CCCC1`: the total cell number is -5.56.

For the molecule `O=C(Nc1ccccc1C(=O)NC1CCCCNC1=O)c1cc2ccccc2s1` (centres undefined), the total cell number was -0.315.

Take `COC(=O)N[C@H](C(=O)N1CCC[C@H]1c1ncc(-c2ccc(-c3ccc(-c4cnc([C@@H]5CCCN5C(=O)[C@@H](NC(=O)OC)C(C)C)[nH]4)cc3)cc2)[nH]1)C(C)C`: the total cell number was -5.73.

`COc1cccc2c1[C@@H]1CN(CCCCn3c(=O)[nH]c4c(sc5ncc(-c6ccccc6)nc54)c3=O)C[C@@H]1CO2` [Fiduxosin hydrochloride] returned a total cell number of -6.17.

Turning to `Cc1nc(C(=O)NCC(=O)O)c(O)c2ccc(Oc3ccccc3)cc12`, the total cell number was determined as 3.22.

Consider `CC(C)c1cc(C(=O)N2Cc3ccc(CN4CCN(C)CC4)cc3C2)c(O)cc1O`, for which the total cell number is -25.7.

In turn, `C[C@@H](Oc1cc(-n2cnc3ccc(CN4CCN(C)CC4)cc32)sc1C(N)=O)c1ccccc1C(F)(F)F` registered a total cell number of -14.7.

The molecule `Nc1ncnc2c1ncn2[C@@H]1O[C@H](COP(=O)(O)OP(=O)(O)OP(=O)(O)OP(=O)(O)OC[C@@H]2O[C@H](n3cnc4c(N)ncnc43)C(O)[C@@H]2O)[C@H](O)C1O` (some centres undefined) [P1,P4-Di(adenosine-5')tetraphosphate triammonium] gave a total cell number of -0.947.

On to `Nc1c(S(=O)(=O)O)cc(Nc2ccc(Nc3nc(Cl)nc(Nc4cccc(S(=O)(=O)O)c4)n3)c(S(=O)(=O)O)c2)c2c1C(=O)c1ccccc1C2=O` [Reactive Blue 2], for which the total cell number was -0.98.

Regarding `C[C@@H]1O[C@@H](O[C@H]2[C@H](Oc3cc(O)c(C(=O)CCc4ccc(O)cc4)c(O)c3)O[C@H](CO)[C@@H](O)[C@@H]2O)[C@H](O)[C@H](O)[C@H]1O` [Naringin Dihydrochalcone], the total cell number is -0.984.

For the molecule `Cc1nc2c([nH]1)c(=O)n(C)c(=O)n2Cc1ccco1` [Furafylline], the total cell number was -0.322.

In turn, `C=CC(=O)Nc1cccc(Nc2nc(Nc3ccc(OCCOC)cc3)ncc2F)c1` gave a total cell number of -15.3.

Consider `O=C(NCCCNc1nc(Nc2cccc(NC(=O)N3CCCC3)c2)ncc1I)c1cccs1`, for which the total cell number is -23.5.

As for `O=C(Nc1cccc(Nc2ncc(Br)c(NCCc3cnc[nH]3)n2)c1)N1CCCC1`, the total cell number was -24.3.

Molecule `Cc1cnc(Nc2ccc(OCCN3CCCC3)cc2)nc1Nc1cccc(S(=O)(=O)NC(C)(C)C)c1` gave a total cell number of -12.3.

Molecule `NC[C@@H]1O[C@H](c2ccccc2)Cc2c1ccc(O)c2O` returned a total cell number of -2.54.

Turning to `CCCCCCCCCCCCc1ccc(S(=O)(=O)Nc2nncs2)cc1`, the total cell number came out at 1.21.
